Results taken from the supplement of paper PMC10849652.
Of roughly 8,800 targets only a part is listed; those with a hit were picked by preference. About 0.5% of all pairs of compound and target were hits. Values without a mark were called inactive.

How the values were obtained:
Experiment in all cases: log2 fold change, soluble protein after heating vs DMSO (PISA); higher = thermal stabilisation; K562 lysate, 10 uM; active = over 0.2 and 3.5 SD of the protein, either way, in both replicates (recomputed)
[1] = compound: CS(=O)(=O)CCNCc1ccc(-c2ccc3ncnc(Nc4ccc(OCc5cccc(F)c5)c(Cl)c4)c3c2)o1 [lapatinib]
Procedure, shortened: (§1)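 K562 pellets were dounce-homogenised in PBS pH 7.4 containing 1 mM MgCl2, and the crude extract, at 1 mg/mL protein, was exposed to 10 μM compound for 30 min. Aliquots were heated for 3 min across 48°C-58°C, pooled, brought to 0.5% NP-40 at 4°C and spun at 21,000xg for 90 min, with the supernatant taken as soluble protein. TMTpro 16plex LC-MS/MS with equalised channel sums quantified that protein. Values are log-two fold changes in thermal stability relative to solvent controls, taken from duplicates.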

[2] = compound: CS(=O)(=O)N1CCN(Cc2cc3nc(-c4cccc5[nH]ncc45)nc(N4CCOCC4)c3s2)CC1 [pictilisib]
Procedure, shortened: as §1

[3] = compound: C[C@@H](Oc1cc(-c2cnn(C3CCNCC3)c2)cnc1N)c1c(Cl)ccc(F)c1Cl [crizotinib]
Procedure, shortened: as §1

[4] = compound: C[C@H](C1=CC=C(C=C1)C(=O)NC2=C3C=CNC3=NC=C2)N
Procedure, shortened: as §1

[5] = compound: C[C@H](Nc1ncnc2nc[nH]c12)c1cc2cccc(Cl)c2c(=O)n1-c1ccccc1 [duvelisib]
Procedure, shortened: as §1

[6] = compound: Cc1cc(Nc2cc(CN3CCOCC3)c3nc(C)c(Cc4ccc(Cl)cc4F)n3n2)n[nH]1 [gandotinib]
Procedure, shortened: as §1

[7] = compound: Cc1cc(Nc2cc(N3CCN(C)CC3)nc(Sc3ccc(NC(=O)C4CC4)cc3)n2)n[nH]1 [tozasertib]
Procedure, shortened: as §1

[8] = compound: Cc1ccc(-n2nc(C(C)(C)C)cc2NC(=O)Nc2ccc(OCCN3CCOCC3)c3ccccc23)cc1 [doramapimod]
Procedure, shortened: as §1

[9] = compound: Cc1ccc(NC(=O)c2ccc(CN3CC[C@H](N(C)C)C3)c(C(F)(F)F)c2)cc1Nc1nccc(-c2cncnc2)n1 [bafetinib]
Procedure, shortened: as §1

[10] = compound: Cc1cccc(CC(=O)N2CCc3c2ccc(-c2cn(C)c4ncnc(N)c24)c3F)n1
Procedure, shortened: as §1

[11] = compound: Cc1cn(-c2cc(NC(=O)c3ccc(C)c(Nc4nccc(-c5cccnc5)n4)c3)cc(C(F)(F)F)c2)cn1 [nilotinib]
Procedure, shortened: as §1

[12] = compound: Cc1nc(Nc2n[nH]c3c2CN(C(=O)N[C@H](CN(C)C)c2ccccc2)C3(C)C)c2sccc2n1
Procedure, shortened: as §1

[13] = compound: Cc1nc(Nc2ncc(C(=O)Nc3c(C)cccc3Cl)s2)cc(N2CCN(CCO)CC2)n1 [dasatinib]
Procedure, shortened: as §1

[14] = compound: Cc1ncc(-c2ccnc(Nc3ccc(S(C)(=O)=O)cc3)n2)n1C(C)C
Procedure, shortened: as §1

[15] = compound: Cn1cc(-c2ccc3c(c2)CCN3C(=O)Cc2cccc(C(F)(F)F)c2)c2c(N)ncnc21
Procedure, shortened: as §1

[16] = compound: Cn1cc(CNCC2CCN(c3ncc(C(=O)NO)cn3)CC2)c2ccccc21 [quisinostat]
Procedure, shortened: as §1

[17] = compound: Cn1cncc1[C@@](N)(c1ccc(Cl)cc1)c1ccc2c(c1)c(-c1cccc(Cl)c1)cc(=O)n2C [tipifarnib]
Procedure, shortened: as §1

[18] = compound: NC(=O)Nc1cc(-c2cccc(F)c2)sc1C(=O)N[C@H]1CCCNC1
Procedure, shortened: as §1

[19] = compound: NC(=O)c1cnc(N[C@@H]2CCCC[C@@H]2N)nc1Nc1cccc(-n2nccn2)c1
Procedure, shortened: as §1

[20] = compound: NC1(c2ccc(-c3nc4ccn5c(=O)[nH]nc5c4cc3-c3ccccc3)cc2)CCC1
Procedure, shortened: as §1

UniProt P02792, sequence (P02792 whole entry, looked up): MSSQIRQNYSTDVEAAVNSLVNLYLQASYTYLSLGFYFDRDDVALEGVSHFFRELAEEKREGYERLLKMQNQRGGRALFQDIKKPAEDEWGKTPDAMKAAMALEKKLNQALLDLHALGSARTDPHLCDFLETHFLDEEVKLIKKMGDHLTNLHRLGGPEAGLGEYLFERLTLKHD
UniProt Q9UI10, sequence (Q9UI10 whole entry, looked up): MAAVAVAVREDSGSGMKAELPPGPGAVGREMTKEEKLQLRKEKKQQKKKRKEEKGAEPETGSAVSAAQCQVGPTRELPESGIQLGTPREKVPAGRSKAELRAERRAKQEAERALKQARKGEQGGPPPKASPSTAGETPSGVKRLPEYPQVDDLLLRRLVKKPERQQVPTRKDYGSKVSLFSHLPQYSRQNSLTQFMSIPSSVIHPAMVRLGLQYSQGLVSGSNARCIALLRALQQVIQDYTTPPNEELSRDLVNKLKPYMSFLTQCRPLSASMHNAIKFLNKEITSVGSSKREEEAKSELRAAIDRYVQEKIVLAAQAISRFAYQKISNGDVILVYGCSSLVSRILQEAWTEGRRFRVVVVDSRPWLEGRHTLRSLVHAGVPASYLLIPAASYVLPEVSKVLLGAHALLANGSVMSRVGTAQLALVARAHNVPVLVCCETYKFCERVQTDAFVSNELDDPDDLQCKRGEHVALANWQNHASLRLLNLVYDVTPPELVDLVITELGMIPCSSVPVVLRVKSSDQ
UniProt Q9NZC3, sequence (Q9NZC3 whole entry, looked up): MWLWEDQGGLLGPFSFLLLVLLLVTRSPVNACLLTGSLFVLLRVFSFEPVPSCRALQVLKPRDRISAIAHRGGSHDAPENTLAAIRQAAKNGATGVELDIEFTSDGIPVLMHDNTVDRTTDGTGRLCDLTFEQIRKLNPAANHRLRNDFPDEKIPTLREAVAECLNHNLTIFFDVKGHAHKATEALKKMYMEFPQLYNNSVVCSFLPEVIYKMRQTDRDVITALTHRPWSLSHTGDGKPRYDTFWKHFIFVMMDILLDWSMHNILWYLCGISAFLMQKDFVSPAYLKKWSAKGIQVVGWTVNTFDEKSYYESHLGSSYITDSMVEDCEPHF
UniProt P49356, sequence (P49356 whole entry, looked up): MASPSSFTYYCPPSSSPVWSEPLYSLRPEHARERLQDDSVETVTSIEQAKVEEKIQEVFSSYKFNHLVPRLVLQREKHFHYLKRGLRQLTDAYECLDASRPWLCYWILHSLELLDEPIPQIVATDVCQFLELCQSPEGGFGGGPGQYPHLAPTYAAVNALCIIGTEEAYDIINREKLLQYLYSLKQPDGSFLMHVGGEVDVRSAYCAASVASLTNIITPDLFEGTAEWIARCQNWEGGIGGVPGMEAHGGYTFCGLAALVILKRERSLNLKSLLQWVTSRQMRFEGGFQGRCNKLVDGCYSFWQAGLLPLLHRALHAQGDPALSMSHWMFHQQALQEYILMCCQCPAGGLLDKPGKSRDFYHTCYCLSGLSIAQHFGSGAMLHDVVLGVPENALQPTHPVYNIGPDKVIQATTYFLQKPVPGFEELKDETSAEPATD
UniProt Q8N6R0, sequence (Q8N6R0 whole entry, looked up): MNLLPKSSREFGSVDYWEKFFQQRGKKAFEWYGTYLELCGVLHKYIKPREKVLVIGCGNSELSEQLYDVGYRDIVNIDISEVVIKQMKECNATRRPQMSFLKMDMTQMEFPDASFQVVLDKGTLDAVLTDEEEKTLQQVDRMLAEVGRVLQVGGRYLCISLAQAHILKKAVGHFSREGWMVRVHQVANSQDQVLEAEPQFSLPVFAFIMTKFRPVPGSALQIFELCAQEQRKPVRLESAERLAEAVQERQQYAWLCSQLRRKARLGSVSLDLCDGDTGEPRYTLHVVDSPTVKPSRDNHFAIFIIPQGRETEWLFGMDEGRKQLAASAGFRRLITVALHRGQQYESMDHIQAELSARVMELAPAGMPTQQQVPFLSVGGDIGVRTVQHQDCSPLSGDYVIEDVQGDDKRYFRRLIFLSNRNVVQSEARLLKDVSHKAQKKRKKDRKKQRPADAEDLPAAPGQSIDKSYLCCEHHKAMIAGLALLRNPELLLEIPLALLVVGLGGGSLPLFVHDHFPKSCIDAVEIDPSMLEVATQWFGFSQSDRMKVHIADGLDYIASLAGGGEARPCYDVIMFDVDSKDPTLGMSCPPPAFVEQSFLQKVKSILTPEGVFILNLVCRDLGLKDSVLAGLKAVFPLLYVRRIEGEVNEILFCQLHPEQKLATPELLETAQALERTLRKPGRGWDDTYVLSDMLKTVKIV
UniProt P51114, sequence (P51114 whole entry, looked up): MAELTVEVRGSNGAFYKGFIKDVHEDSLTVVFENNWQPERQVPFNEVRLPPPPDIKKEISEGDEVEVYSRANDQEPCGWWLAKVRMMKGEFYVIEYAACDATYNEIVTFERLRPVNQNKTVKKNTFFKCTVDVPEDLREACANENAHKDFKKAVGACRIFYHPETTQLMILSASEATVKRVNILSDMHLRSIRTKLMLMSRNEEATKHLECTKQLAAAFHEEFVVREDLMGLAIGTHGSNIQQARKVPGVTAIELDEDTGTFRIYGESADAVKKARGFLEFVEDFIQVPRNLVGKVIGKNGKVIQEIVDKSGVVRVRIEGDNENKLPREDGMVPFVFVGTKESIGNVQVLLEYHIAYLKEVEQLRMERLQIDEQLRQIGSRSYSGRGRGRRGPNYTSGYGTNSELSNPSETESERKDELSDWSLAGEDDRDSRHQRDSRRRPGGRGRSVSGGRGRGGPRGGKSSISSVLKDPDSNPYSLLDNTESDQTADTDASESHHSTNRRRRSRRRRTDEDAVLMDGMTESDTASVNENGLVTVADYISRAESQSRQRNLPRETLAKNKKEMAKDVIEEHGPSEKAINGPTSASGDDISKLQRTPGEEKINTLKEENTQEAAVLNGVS
UniProt Q5VTE0, sequence (Q5VTE0 whole entry, looked up): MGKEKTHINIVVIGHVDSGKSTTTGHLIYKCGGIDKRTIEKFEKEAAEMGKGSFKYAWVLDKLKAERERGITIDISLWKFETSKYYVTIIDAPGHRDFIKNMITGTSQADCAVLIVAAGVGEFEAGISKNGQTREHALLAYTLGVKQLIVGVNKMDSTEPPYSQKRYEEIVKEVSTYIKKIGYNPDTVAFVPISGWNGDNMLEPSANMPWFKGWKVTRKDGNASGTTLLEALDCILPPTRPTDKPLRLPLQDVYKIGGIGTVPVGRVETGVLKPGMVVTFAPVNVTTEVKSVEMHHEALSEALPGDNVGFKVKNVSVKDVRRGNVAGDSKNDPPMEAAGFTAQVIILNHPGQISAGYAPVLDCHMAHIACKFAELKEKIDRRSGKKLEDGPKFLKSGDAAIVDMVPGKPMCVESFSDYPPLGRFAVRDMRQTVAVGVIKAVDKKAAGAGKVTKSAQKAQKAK
UniProt Q08426, sequence (Q08426 whole entry, looked up): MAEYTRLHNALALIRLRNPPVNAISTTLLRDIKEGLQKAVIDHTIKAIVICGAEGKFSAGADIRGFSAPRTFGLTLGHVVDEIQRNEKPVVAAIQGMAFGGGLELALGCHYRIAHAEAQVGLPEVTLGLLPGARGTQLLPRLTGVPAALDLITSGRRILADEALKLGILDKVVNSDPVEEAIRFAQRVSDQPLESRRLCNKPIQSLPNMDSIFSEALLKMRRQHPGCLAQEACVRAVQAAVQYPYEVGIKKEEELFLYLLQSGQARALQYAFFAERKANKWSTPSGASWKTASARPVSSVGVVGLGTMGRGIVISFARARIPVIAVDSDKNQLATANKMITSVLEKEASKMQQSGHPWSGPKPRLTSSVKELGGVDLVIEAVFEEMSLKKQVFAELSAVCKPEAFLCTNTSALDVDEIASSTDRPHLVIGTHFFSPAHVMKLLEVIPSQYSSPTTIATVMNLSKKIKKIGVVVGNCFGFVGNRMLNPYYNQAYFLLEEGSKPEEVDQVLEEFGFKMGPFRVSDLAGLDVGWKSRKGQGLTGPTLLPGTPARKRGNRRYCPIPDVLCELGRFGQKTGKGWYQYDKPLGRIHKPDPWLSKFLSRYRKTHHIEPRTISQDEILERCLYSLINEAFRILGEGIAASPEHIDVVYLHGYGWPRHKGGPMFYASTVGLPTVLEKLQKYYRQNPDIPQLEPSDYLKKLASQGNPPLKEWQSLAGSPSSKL
UniProt Q9UBQ6, sequence (Q9UBQ6 whole entry, looked up): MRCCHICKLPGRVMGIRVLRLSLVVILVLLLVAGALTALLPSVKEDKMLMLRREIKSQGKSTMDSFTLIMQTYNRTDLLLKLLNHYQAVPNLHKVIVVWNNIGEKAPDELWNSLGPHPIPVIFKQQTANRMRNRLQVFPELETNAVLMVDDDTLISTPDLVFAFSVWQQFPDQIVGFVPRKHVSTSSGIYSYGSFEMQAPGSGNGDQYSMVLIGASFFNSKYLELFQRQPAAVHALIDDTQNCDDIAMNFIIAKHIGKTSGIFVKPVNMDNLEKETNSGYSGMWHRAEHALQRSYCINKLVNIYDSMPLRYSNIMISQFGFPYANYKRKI
UniProt O75071, sequence (O75071 whole entry, looked up): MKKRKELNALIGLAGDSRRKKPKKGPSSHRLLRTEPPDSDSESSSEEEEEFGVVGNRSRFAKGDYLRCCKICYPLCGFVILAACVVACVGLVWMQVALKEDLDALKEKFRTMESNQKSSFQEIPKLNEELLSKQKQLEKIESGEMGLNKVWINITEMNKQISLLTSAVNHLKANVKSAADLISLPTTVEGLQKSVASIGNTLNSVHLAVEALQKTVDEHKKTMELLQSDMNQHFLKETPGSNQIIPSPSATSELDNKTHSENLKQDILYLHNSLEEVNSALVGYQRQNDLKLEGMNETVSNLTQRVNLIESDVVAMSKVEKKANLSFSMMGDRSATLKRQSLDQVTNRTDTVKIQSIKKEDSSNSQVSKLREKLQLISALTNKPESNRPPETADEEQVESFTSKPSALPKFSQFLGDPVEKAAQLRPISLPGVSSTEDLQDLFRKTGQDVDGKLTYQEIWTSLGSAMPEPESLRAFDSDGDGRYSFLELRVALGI

Row | Target | log2 fold change [1] | log2 fold change [2] | log2 fold change [3] | log2 fold change [4] | log2 fold change [5] | log2 fold change [6] | log2 fold change [7] | log2 fold change [8] | log2 fold change [9] | log2 fold change [10] | log2 fold change [11] | log2 fold change [12] | log2 fold change [13] | log2 fold change [14] | log2 fold change [15] | log2 fold change [16] | log2 fold change [17] | log2 fold change [18] | log2 fold change [19] | log2 fold change [20]
1 | ENO1, A0A2R8YEM5 | -0.016 | -0.037 | 0.017 | -0.469 (active) | 0 | 0.185 | 0.001 | -0.006 | 0.036 | 0.244 (active) | -0.021 | -0.017 | -0.013 | 0.002 | -0.021 | -0.005 | 0.053 | -0.026 | 0.002 | -0.008
2 | FOXK1 (UniProt P85037) | 0.006 | -0.036 | 0.025 | -0.024 | -0.043 | 0.002 | 0.009 | 0.035 | 0.029 | 0.034 | -0.006 | -0.014 | -0.065 | -0.038 | 0.004 | -0.031 | -0.042 | -0.002 | -0.011 | 0.007
3 | EHHADH (UniProt Q08426) | -0.037 | 0.143 | -0.001 | 0.016 | 0.051 | -0.117 | 0.045 | 0.048 | 0.06 | 0 | -0.048 | -0.091 | -0.011 | 0.045 | -0.047 | -0.072 | 0.052 | -0.003 | 0.025 | 0.097
4 | EFCAB14 (UniProt O75071) | -0.051 | -0.058 | 0.006 | 0.037 | 0.022 | 0.064 | 0.086 | 0.011 | -0.002 | -0.084 | -0.16 | 0.016 | 0.049 | 0.001 | -0.005 | -0.001 | 0.013 | 0.053 | -0.005 | 0.013
5 | EXTL2 (UniProt Q9UBQ6) | -0.071 | -0.282 | 0.032 | -0.138 | -0.001 | 0.106 | 0.028 | 0.058 | -0.02 | -0.006 | 0.07 | -0.085 | 0.127 | 0.081 | 0.13 | -0.146 | 0.017 | 0.035 | -0.068 | 0.003
6 | EEF1A1P5 (UniProt Q5VTE0) | -0.006 | 0.027 | -0.026 | -0.114 | -0.098 | 0.044 | -0.001 | 0.011 | -0.017 | 0.117 | -0.055 | 0.005 | -0.172 | -0.083 | 0.005 | -0.054 | 0.008 | 0.016 | 0.006 | -0.013
7 | FBXO38 (UniProt Q6PIJ6) | 0.039 | -0.052 | 0.038 | 0.018 | 0.01 | -0.037 | 0.119 | 0.05 | -0.316 | -0.016 | 0.157 | -0.203 | -0.03 | -0.125 | -0.069 | -0.028 | -0.071 | 0.026 | -0.031 | 0.012
8 | FNTB (UniProt P49356) | 0.027 | -0.052 | 0.032 | -0.047 | 0.143 | 0.055 | -0.069 | -0.053 | -0.013 | 0.015 | -0.005 | 0.016 | 0.018 | -0.04 | -0.022 | -0.002 | 0.239 (active) | 0.003 | -0.011 | -0.027
9 | EBP (UniProt Q15125) | -0.044 | -0.004 | 0.07 | -0.269 (active) | -0.093 | 0.1 | -0.016 | -0.127 | -0.011 | 0 | 0.081 | -0.016 | -0.05 | 0.018 | -0.137 | 0.038 | -0.03 | 0.042 | -0.006 | -0.05
10 | EIF2B4 isoform 2 (UniProt Q9UI10) | -0.041 | 0.007 | -0.037 | -0.021 | -0.013 | -0.048 | -0.01 | -0.012 | -0.058 | 0.044 | -0.002 | 0.004 | -0.022 | 0.003 | 0.011 | 0 | 0.037 | 0.074 | -0.003 | 0.002
11 | FIG4 (UniProt Q92562) | -0.065 | 0.12 | -0.016 | 0.039 | -0.023 | -0.099 | -0.112 | -0.067 | -0.09 | 0.058 | -0.02 | 0.144 | -0.007 | 0.08 | 0.145 | 0.077 | -0.038 | 0.013 | -0.066 | 0.06
12 | FTL (UniProt P02792) | -0.072 | -0.027 | -0.066 | -0.022 | -0.001 | 0.068 | 0.008 | -0.024 | -0.052 | -0.018 | -0.039 | 0.035 | -0.03 | -0.038 | -0.012 | 0.043 | 0.017 | 0.091 | 0.009 | 0.06
13 | EEF1AKNMT (UniProt Q8N6R0) | -0.006 | -0.046 | -0.123 | 0.017 | 0.03 | -0.133 | -0.029 | 0.074 | -0.014 | -0.024 | 0.006 | -0.008 | -0.044 | -0.011 | 0.043 | -0.093 | -0.003 | 0.045 | -0.013 | 0.01
14 | EPHX2 (UniProt P34913) | -0.031 | -0.019 | 0.061 | 0.008 | -0.031 | 0.057 | 0.116 | -0.079 | 0.131 | 0.012 | 0.097 | -0.036 | 0.005 | 0.027 | 0.007 | 0.02 | 0.021 | -0.036 | -0.021 | -0.015
15 | FXR1 (UniProt P51114) | -0.026 | -0.052 | -0.006 | -0.106 | 0.023 | -0.02 | 0.008 | 0.065 | -0.03 | 0.05 | -0.139 | 0.031 | 0.028 | -0.011 | 0.018 | -0.057 | -0.005 | 0.024 | -0.001 | -0.047
16 | GDE1 (UniProt Q9NZC3) | -0.016 | 0.114 | -0.005 | 0.842 (active) | 0.049 | -0.434 (active) | 0.157 | -0.017 | -0.041 | -0.409 (active) | – | – | 0.012 | – | -0.012 | 0.085 | – | 0.029 | -0.02 | -0.022
